# Screens (PubChem BioAssay)
# Hits are enriched below; roughly 5.7% of the tested compounds scored in any of these assays.
# HP1b chromo inh: inhibitors of HP1-beta chromodomain binding to methylated histone tails | P83916 | AlphaScreen HP1-beta / biotin-H3K9me3 peptide binding | Potency, µM (top dose mostly 114 µM), inactives show at the top dose activity change, negative = inhibition, usual class: inhibitors | hit rate 0.56% among 390,000; note: potency is the fitted concentration of half-maximal effect; nearly all actives have a fitted effect of over 70% in size
# Target sequence (P83916 whole entry, looked up): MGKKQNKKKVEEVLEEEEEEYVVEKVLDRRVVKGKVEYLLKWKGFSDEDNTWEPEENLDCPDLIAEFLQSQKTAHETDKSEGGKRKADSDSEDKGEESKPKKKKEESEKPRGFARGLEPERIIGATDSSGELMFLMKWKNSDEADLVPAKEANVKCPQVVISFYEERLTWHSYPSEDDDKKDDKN
#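 HP1-beta protein (50 nM final) preincubated 30 min at room temperature with biotinylated H3(1-18)K9me3 peptide (50 nM) in PBS pH 7.4, 0.01% Tween-20, then compound added for 30 min. AlphaScreen streptavidin donor/nickel chelate acceptor beads (10 ug/mL final), 30 min dark, luminescence read.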
# JMJD2A Tudor: JMJD2A Tudor domain (human) inhibition; O75164; AlphaScreen JMJD2A-Tudor / H3K4me3 peptide binding; Potency, µM (titrated, usually from 114 µM), without a hit: at the top dose activity change, negative = inhibition, actives largely listed as inhibitors; hit rate 4.4% among 390,000; note: potency is the fitted concentration of half-maximal effect; % is set by controls: 0 for no effect and ±100 for the full control effect; nearly all actives have a fitted effect of over 50% in size
# L3MBTL1 block: blocks human L3MBTL1; Q9Y468; AlphaScreen L3MBTL1–H3K9me1 peptide binding; Potency, µM (top dose mostly 57.1 µM), for inactives: top-dose activity, negative = inhibition, hits mostly inhibitors; hit rate 0.66% among 230,000; AID 485360; note: potency is the fitted concentration of half-maximal effect; % is set by controls: 0 for no effect and ±100 for the full control effect; nearly all actives have a fitted effect of over 60% in size
#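 AlphaScreen assay: L3MBTL1 (50 nM final) was preincubated 30 min at room temperature with biotinylated H3(1-15)K9me1 peptide (75 nM final), then 30 min with library compounds; streptavidin donor and nickel chelate acceptor beads (10 ug/mL final) added, 30 min dark.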
# BAZ2B block: blocks human BAZ2B | Q9UIF8 | AlphaScreen BAZ2B-H3K14Ac peptide displacement | Potency, µM (doses to about 114 µM), for inactives: at the top dose activity change, negative = inhibition, hits mostly inhibitors | hit rate 4.4% among 360,000 | AID 504333; note: potency is the fitted concentration of half-maximal effect; % is set by controls: 0 for no effect and ±100 for the full control effect; nearly all actives have a fitted effect of over 60% in size
#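 Protein-peptide AlphaScreen: BAZ2B 50 nM, b-H3K14Ac 50 nM, 1x PBS pH 7.4 + 0.01% Tween-20. Preincubation 30 min RT; cpd 30 min RT (top 110 uM); beads 20 min RT, light-protected.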
# KDM4E inh: blocks human JMJD2E demethylase activity | Potency, µM (series often up to 57.1 µM), inactives show top-dose activity change, negative = inhibition, actives largely listed as inhibitors | hit rate 1.6% among 230,000 | JMJD2E catalytic domain, FDH-coupled NADH fluorescence (FDH is formaldehyde dehydrogenase); active = well fitted inhibition curve with a large enough effect, not every such curve was filed as active; inconclusive = small, poorly fitted or top-dose-only effect, or another doubt; inactive = no such curve, though single readings can be large or run the other way;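 note: potency is the fitted concentration of half-maximal effect; 0% = wells with enzyme and -100% = buffer wells without enzyme; nearly all actives have a fitted effect of over 50% in size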
# Target sequence (B2RXH2 1-337 limits assumed): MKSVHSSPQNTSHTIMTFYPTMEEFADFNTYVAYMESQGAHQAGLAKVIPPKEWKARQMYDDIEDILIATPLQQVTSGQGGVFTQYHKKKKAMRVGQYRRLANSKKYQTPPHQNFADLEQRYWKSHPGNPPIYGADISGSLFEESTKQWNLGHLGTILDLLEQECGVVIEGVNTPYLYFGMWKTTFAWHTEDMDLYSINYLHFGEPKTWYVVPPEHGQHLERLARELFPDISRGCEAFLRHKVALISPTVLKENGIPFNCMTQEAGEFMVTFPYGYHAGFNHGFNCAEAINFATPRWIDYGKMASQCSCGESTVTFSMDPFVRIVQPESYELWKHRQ
# PI5P4Ka inh: inhibitors of human PI5P4K alpha | max response, % | PI5P4Kalpha enzyme, ADP-Glo luminescence, 60 min; hits give low values | hit rate 1.2% among 330,000 | P48426; active = max response of -50% or lower; inconclusive = between -30% and -50%; inactive = -30% or higher; note: value at the top dose of about 77 µM; % is set by controls: 0 for no effect and ±100 for the full control effect
#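 ADP-Glo luminescence end-point read after a 60 min room-temperature kinase reaction of PI5P4Kalpha plus substrate, initiated with ATP at 5 microM final. Buffer: 0.038 M HEPES pH 7.4, EGTA, 0.1% CHAPS, 5% DMSO.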
# Active calls of the source: *; ? = inconclusive; · = not tested or not shown; [ ] = another dose, or the depositor's remark. Unless noted, calls come from the whole dose curve; as a rule, active = well fitted inhibition curve with a large enough effect; inconclusive = small, poorly fitted or top-dose-only effect; inactive = no such curve, though single readings can be large or run the other way.
SMILES,HP1b chromo inh,JMJD2A Tudor,L3MBTL1 block,BAZ2B block,KDM4E inh,PI5P4Ka inh
COc1cc(NC(=O)CSc2ncnc3sc4c(c23)CCC(C)C4)c(C(=O)O)cc1OC (stereo unspecified),5%,-18%,·,-29%,·,-3
CCn1c(C)c(C)c2cc(C(=O)NCCN3CCCCCC3)ccc21,-6%,45µM*,·,22µM*,·,1
C=CCn1c(C2CCCCC2)n[nH]c1=S,20%,5.6µM*,1%,-21%,5%,-9
CCc1nnc(NC(=O)c2nc(S(=O)(=O)Cc3cccc(C)c3)ncc2Cl)s1,-15%[57 µM],2.8µM*,·,?,·,-27
COc1ccccc1CNS(=O)(=O)c1ccc2[nH]c3c(c2c1)CCCCC3,-15%,?,·,18%[57.1 µM],·,·
COc1cc(/C=C(\C#N)c2nc3ccccc3s2)cc([N+](=O)[O-])c1O,20µM*,11µM*,-18%,13µM*,-27%,-72*
CC(=O)N/N=C/c1cc(C(C)(C)C)cc(/C=N/NC(C)=O)c1O,35%,-30%,-11%,-19%,22µM*,4
CCN1CCN(C(c2ccccc2Cl)c2sc3nc(-c4ccco4)nn3c2O)CC1 (stereo unspecified),28%,-28%,·,-14%,·,·
N#CCN(C(=O)COC(=O)CCCNC(=O)c1ccc(Cl)cc1)c1ccccc1,29%,-11%,5%,-2%,·,4
COc1ccc(OCc2nn3c(-c4ccco4)nnc3s2)cc1,6%,-25%,-14%,-37%,-23%,-22
N#Cc1c(NCCO)nc(NCc2ccccc2)c2c1CCN(Cc1ccccc1)C2,-19%,?,-7%,45µM*,?,2
Oc1[nH]c2ccccc2c1C1=NCCCC1,-24%,?,-8%,50µM*,8%,-2
COc1ccc(Cl)cc1S(=O)(=O)N1CCN(S(=O)(=O)c2ccc3c(c2)OCCO3)CC1,·,-18%,·,·,·,·
Cc1cccc(-c2n[nH]c(=S)n2/N=C/c2ccco2)c1,7%,7.9µM*,-4%,-26%,-2%,4
COc1ccc(CNc2nc(Cl)nc3nc[nH]c23)cc1,26%,-18%,·,·,·,·
Nc1nc(N)c2[nH]c(=S)[nH]c2n1,?,3.5µM*,·,·,·,-52*
CC[n+]1c(/C=C2\C=C(C)CC(C)(C)C2)sc2ccccc21,-35%,40µM*,0%,56µM*,?,·
N#Cc1ccc(CN(c2ccncc2)S(=O)(=O)c2ccccc2)cc1,23%,-6%,·,-14%,·,6
Cc1nc2ccccn2c1C(=O)N/N=C/c1cc(C)n(-c2ccc(Br)cc2)c1C,-40%,?,-8%,45µM*,?,·
Cc1ccc(C(=O)Nc2ccccc2C(=O)NC(Cc2c[nH]c3ccccc23)C(=O)O)cc1 (stereo unspecified),-24%,-23%,5%,79µM*,2%,-4
CCn1c(-c2csc(-c3ccccc3)n2)n[nH]c1=S,60%,-28%,·,-32%,10%,-7
O=C1Nc2ccccc2/C1=N/N=C/c1cccc(O)c1,-29%,?,0%,-15%,?,-12
S=C(NCCCn1ccnc1)Nc1cccc(Cl)c1,42%,-12%,-4%,45µM*,6%,0
Nc1ccc2nc3n(c(=O)c2c1)CCC3,44%,-18%,-12%,6%,?,-1
COc1ccc(CC(=O)NCc2ccccc2)cc1,-15%,-21%,0%,11%,·,2
SMILES,HP1b chromo inh,JMJD2A Tudor,L3MBTL1 block,BAZ2B block,KDM4E inh,PI5P4Ka inh
COc1ccccc1NC(=O)Nc1nc(CC(=O)Nc2ccc(N(C)C)cc2)cs1,40µM*,25µM*,?,13µM*,·,-7
O=c1cc(-c2ccc(O)c(O)c2)oc2ccccc12,·,·,·,·,8.9µM*,·
CCn1c(/C=C/c2ccccc2Cl)nc2ccccc2c1=O,64%,-7%,·,-4%,·,-4
CCN(CC)c1ccc(C=Nc2cc(C)cc(C)c2)c(O)c1,-4%,-20%,-6%,9%,0%,-9
Cc1cc(C)c2c(=O)n(CC(=O)Nc3ccc(Cl)cc3)sc2n1,7.9µM*,1.1µM*,·,40µM*,28µM*,-64*
Cc1ccc(S(=O)(=O)Nc2cc(=O)[nH]c(SCc3ccccc3Cl)n2)cc1,5%,56µM*,3%,-36%,-11%,-13
COc1ccc(CCNC(=O)C(=O)NCC(c2ccco2)S(=O)(=O)c2cccs2)cc1 (stereo unspecified),52%,-2%,·,-2%,·,·
CC(=O)N1CCOc2cc(S(=O)(=O)NCc3ccccc3Cl)c(C)cc21,33%,-16%,·,-2%,·,·
c1ccc2cc(OCCCn3ccnc3)ccc2c1,?,4µM*,-1%,50µM*,·,5
Cc1cccc(OCC(=O)Nc2ccc3c(c2)C(=O)NC3=O)c1,58%,-8%,·,-21%,·,-2
Cc1ccc(OCCCSc2nc(-c3ccc(C(C)(C)C)cc3)nc3cc(=O)[nH]n23)cc1C,?,25µM*,·,45µM*,·,·
Cc1ccc(-n2cc(C(C)(C)C)[nH]c2=S)cc1,?,45µM*,-1%,?,1%,-10
CC1=NNC(=O)/C1=C\c1cn(-c2ccccc2)nc1-c1cccs1,-13%,?,-2%,?,-12%,-28
Cc1ccc(COc2ccc(CNCCCN3CCCCCC3=O)cc2)cc1,32µM*,1.3µM*,·,35µM*,·,3
